Cav32 inh: Cav3.2 calcium influx blockers – cell-based, Fluo-4 calcium fluorescence, FDSS, MLSMR library, primary screen; Voltage-dependent T-type calcium channel subunit alpha-1H (Homo sapiens), O95180; Cav3.2-expressing cells; stronger effect = lower value; B-score at 10 µM; hit rate 4% among 100,000;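 active = single-dose well whose peak fluorescence ratio is a statistical outlier from its plate by either plate-standardised score or position-corrected B-score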
IL1B NFkB pot: enhancers of NFkB p65 translocation in HUVEC – imaging, IL-1B stimulus, high-content imaging, primary screen. HUVEC IL-1B NFkB p65 nuclear translocation imaging. activation, % at 2 µM. hit rate 0.3% among 94,000;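 active = activation above 40%, about the mean plus 3 SD, also judged a hit on visual image review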;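 note: percent activation is computed from the nuclear over cytoplasmic p65 intensity ratio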
IL1B cytotox: cytotoxicity in IL-1B stimulated HUVEC, primary screen, cytotoxicity control for IL-1B NFkB translocation project, imaging, Hoechst nuclear count, IL-1B stimulus; HUVEC cell count loss; cell count reduction, % at 2 µM; hit rate 0.41% among 94,000;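 active = cell count reduction more than 3 SD above the screen-wide mean, cut at about 70% in these data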;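 note: normalized per plate to untreated control cells as the no-loss baseline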
NFkB transloc inh: inhibitors of IL-1B driven NFkB p65 nuclear import, primary screen, imaging, HUVEC, IL-1B stimulus, high-content imaging; HUVEC IL-1B NFkB p65 nuclear translocation imaging; inhibition, % at 2 µM; hit rate 0.43% among 94,000; AID 796, 2007;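 active = inhibition above about 30% together with a positive call from visual inspection of the well image, limit read from the data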;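 note: nuclear over cytoplasmic p65 intensity ratio measured by imaging; 0% = IL-1B stimulated DMSO wells and 100% = unstimulated DMSO wells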
* = called active by the depositor; / = no result given. Hits are enriched below; roughly 4.4% of the tested compounds scored in any of these assays.

SMILES	Cav32 inh	IL1B NFkB pot	IL1B cytotox	NFkB transloc inh
COc1ccc(OC)c(S(=O)(=O)N(C)CC(=O)N2CCN(c3cccc(Cl)c3)CC2)c1	-6.8*	7	6	-7
O=C(CSc1cccc(C(F)(F)F)c1)NC(=O)NCc1ccco1	-5.3*	/	/	/
CC1(c2nnc(-c3ccncc3)o2)CC(c2ccc(F)cc2)=NO1 (stereo not drawn)	0.76	/	/	/
CCn1c(SCc2ccc(Cl)cc2Cl)nc2nc3c(cc2c1=O)CCCC3	-2	3	20	-4
Nc1cc(-c2ccccc2)nn1S(=O)(=O)c1ccc(F)cc1	-7.2*	5	10	-5
COC(C[C@@H](O)[C@@H](C)[C@H](O)COCc1ccccc1)OC	0.71	/	/	/
CCc1nc(SCc2cccnc2)[nH]c(=O)c1C	-0.051	/	/	/
Cc1ccc(CC(=O)Nc2nc3ccccc3s2)cc1	-6.7*	-8	-6	8
CC1CC(C)CN(C(=O)c2ccccc2Nc2ccc(SC(F)F)cc2)C1 (stereo not drawn)	-4.2*	7	4	-7
Cc1cc(NC(=O)CSc2nnc(-c3ccco3)n2Cc2ccccc2)no1	1.7	-8	26	8
COc1ccc(OC)c(C2C3=C(CCCC3=O)NC3=C2C(=O)CCC3)c1	0.038	2	-9	-2
C/C(=N\NS(=O)(=O)c1ccc(C)cc1)c1ccc(Br)s1	-3.1	27	6	-27
Cc1nnc(SCC(=O)Nc2nsc(-c3ccccc3)n2)s1	-0.021	10	-7	-10
O=C(c1cccc(F)c1)N1CCN(Cc2ccco2)CC1	-0.09	40*	-27	-40
Cc1ccc(-c2nc3ccccn3c2NCc2ccc3c(c2)OCO3)cc1	-4.4*	9	-12	-9
COCc1cc(C)nc(N2CCN(c3ccccc3)CC2)c1C#N	-4.5*	/	/	/
O=C(Nc1nc2c(s1)CCCC2=O)c1cnccn1	-2.1	11	-31	-11
CCSc1nc2ccccc2n1Cc1ccccc1F	-5*	1	20	-1
Fc1ccc(C(CCCn2nnc(-c3cccnc3)n2)c2ccc(F)cc2)cc1	-4.2*	-8	-8	8
CCN1C(=O)N[C@@H](CCc2ccccc2)C(C(C)=O)=C1C	0.35	/	/	/
CCNS(=O)(=O)c1ccc(S(=O)(=O)N(Cc2ccccn2)C2CCCCC2)cc1	-0.81	15	-38	-15
CC(=O)C1=C(C)Nc2cc(C(F)(F)F)ccc2S1	0.95	15	10	-15
Fc1ccc(-n2c(Cc3ccccc3)nnc2SCc2nc(-c3cccs3)no2)cc1	-3.1	2	-24	-2
Cc1c(Cc2ccccc2)sc(NC(=O)Cc2ccccc2)c1C(N)=O	-1.2	-2	-2	2
CCOc1ccc(N(CC(=O)N2CCc3ccccc32)S(=O)(=O)c2c(C)noc2C)cc1	-1.7	16	-2	-16
SMILES	Cav32 inh	IL1B NFkB pot	IL1B cytotox	NFkB transloc inh
CC(=O)Nc1cccc(NC(=O)CSc2nnc(Cc3cccn3C)n2-c2ccc(F)cc2)c1	-0.97	3	-66	-3
CCOc1ccc(CNC(=O)C2CCN(S(=O)(=O)CC)CC2)cc1OC	0.39	24	94*	-24
COc1cccc(CNc2nn[nH]n2)c1OC	0.18	8	-50	-8
COc1ccc(OCC(=O)N/N=C2\CCc3ccccc32)cc1	-0.0047	-53	3	53*
C=CCO/N=C(/C)c1c(O)c(CC)c(-c2ccccc2)n(-c2ccccc2)c1=O	-7.3*	-8	-28	8
CC(C)(C)NC(=O)c1nc2ccccc2s1	0.4	/	/	/
O=C(COC(=O)c1ccccc1F)c1ccc(-n2nncc2-c2ccco2)cc1	-0.58	42*	-18	-42
CC(C)N(C(=O)CSc1nc2ccccc2n1Cc1ccccc1)C(C)C	-0.36	31	-42	-31
COc1ccc(C(c2nnnn2C(C)(C)C)N2CCN(c3nc4ccccc4s3)CC2)cc1OC (stereo not drawn)	-4*	/	/	/
CCOc1cc(C2C(C(=O)c3ccc(C)o3)=C(O)C(=O)N2CCc2ccccc2)ccc1O (stereo not drawn)	-2.5	-47	-27	47*
COC(=O)c1cn(C(=O)c2ccc(Br)o2)c2ccccc12	0.034	/	/	/
CCCCOC(=O)Nc1nc(C)c(C(=O)OCC)s1	-1.1	-12	12	12
N#CC1=C(SCC(=O)NC23CC4CC(CC(C4)C2)C3)NC(=O)C(C#N)C12CCCCC2 (stereo not drawn)	-3.2*	12	-44	-12
CCN(CC)C(=O)C(=O)N/N=C/c1ccc(Br)cc1	1.8	-2	-16	2
CC1CC(C)CN(C(=O)CSc2nnc(-c3ccc(Cl)s3)o2)C1 (stereo not drawn)	-3.4*	/	/	/
COc1cccc(-c2nn(-c3ccccc3)cc2C(=O)n2nnc3ccccc32)c1	-0.57	0	-4	0
COCCn1c(C)cc(C(=O)COC(=O)c2n[nH]c3ccccc23)c1C	-2.3	/	/	/
COc1ccc(-c2nnc(SCC(=O)c3cccs3)o2)cc1	-5.2*	/	/	/
CC(C)(C)n1nnnc1C(c1cccc(C#N)c1)N1CCCc2ccccc21 (stereo not drawn)	-1.9	/	/	/
CCOC(=O)/C=C/c1ccccc1S(=O)(=O)NC(C)(C)C	-0.084	/	/	/
Clc1ccc(CSc2nnc(Cn3cnc4ccccc43)o2)cc1	-4.7*	-16	15	16
Cc1ccc(N(Cc2ccc([N+](=O)[O-])cc2)C(=O)c2ccco2)cc1	-6.7*	11	-17	-11
Cc1cccc(CSc2nnc(-c3cccs3)n2Cc2ccco2)c1	-5.5*	7	-61	-7
CCOc1ccc(Cn2c(O)cc(=O)[nH]c2=O)cc1	-0.57	2	35	-2
O=C(Nc1ccccc1-c1ccccc1)c1ccc(NC(=O)c2ccco2)cc1	-5.5*	-2	15	2
SMILES	Cav32 inh	IL1B NFkB pot	IL1B cytotox	NFkB transloc inh
C=CCn1c(SCc2nc3ccccc3[nH]2)nnc1-c1cccc(OC)c1	-1.6	7	-7	-7
N#Cc1cccc(NC(=O)CSc2ccc3c4c(cccc24)C(=O)c2ccccc2-3)c1	-5.6*	-19	-20	19
Cc1cccc(Nc2nc(NCc3ccco3)nc(N3CCOCC3)n2)c1	-4.7*	13	-4	-13
CCOC(=O)c1c(NS(C)(=O)=O)sc2c1CCC(C)C2 (stereo not drawn)	-10*	-3	-22	4
Cc1ccc(C)c(N2CCN(C(=O)c3ccc(NS(=O)(=O)c4c(C)noc4C)cc3)CC2)c1	-8.3*	0	0	0
CC1CCN(C(=O)CSc2nc3ccccc3c(=O)n2Cc2ccc3c(c2)OCO3)CC1	-4.9*	-5	16	5
CCSc1nnc(NC(=O)Cc2cccc(OC)c2)s1	-1.5	-36	47	36*
